Several values for one entry are separate records, joined by “and”; a condition that tells them apart may be missing. Equal entries are not always repeated. About 2,000 (36%) of roughly 5,500 compounds were called active. Not shown: some 18% with an inconclusive outcome. The list shows a part of the results. Values without a mark were called inactive. No stated cut-off is given here; in the data, active means normalized growth mostly below about 0.91 (no sharp cut-off); inconclusive means no clear call, values can overlap the other calls; inactive means mostly above about 0.92.
Assay: chemical genetic growth profiling, strain panel (AID 1159580);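 further: tested at 20 µM; growth read once vehicle control cultures reached saturation at 30 °C; 1 = growth at the plate median or of vehicle wells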
Conditions: S. cerevisiae deletion strains, growth OD

## COc1cc2c(cc1OC)[C@@H]1C(=O)c3ccc4c(c3O[C@@H]1CO2)C=CC(C)(C)O4
Locus YAL013W, strain DEP1, stronger effect = lower value
  normalized growth: 0.993
Locus YAL021C, strain ccr4, stronger effect = lower value
  normalized growth: 1.05
Locus YAL026C, strain drs2, stronger effect = lower value
  normalized growth: 1.02
Locus YAL030W, strain snc1, stronger effect = lower value
  normalized growth: 1.02
Locus YBL061C, strain skt5, stronger effect = lower value
  normalized growth: 1.01
Locus YBR009C, strain hhf1, stronger effect = lower value
  normalized growth: 0.938
Locus YBR021W, strain FUR4, stronger effect = lower value
  normalized growth: 0.972
Locus YBR023C, strain chs3, stronger effect = lower value
  normalized growth: 1.01
Locus YBR171W, strain sec66, stronger effect = lower value
  normalized growth: 0.993
Locus YBR229C, strain ROT2, stronger effect = lower value
  normalized growth: 0.99
Locus YBR231C, strain swc5, stronger effect = lower value
  normalized growth: 0.99
Locus YBR279W, strain paf1, stronger effect = lower value
  normalized growth: 1.01
Locus YCL011C, strain gbp2, stronger effect = lower value
  normalized growth: 0.98
Locus YCL016C, strain dcc1, stronger effect = lower value
  normalized growth: 1
Locus YCL029C, strain bik1, stronger effect = lower value
  normalized growth: 0.971
Locus YCL069W, strain vba3, stronger effect = lower value
  normalized growth: 1
Locus YCR088W, strain abp1, stronger effect = lower value
  normalized growth: 1.01
Locus YDL005C, strain med2, stronger effect = lower value
  normalized growth: 1.03
Locus YDL035C, strain GPR1, stronger effect = lower value
  normalized growth: 0.976
Locus YDL040C, strain nat1, stronger effect = lower value
  normalized growth: 1
Locus YDL074C, strain BRE1, stronger effect = lower value
  normalized growth: 0.994
Locus YDL101C, strain DUN1, stronger effect = lower value
  normalized growth: 0.976
Locus YDL134C, strain PPH21, stronger effect = lower value
  normalized growth: 0.99
Locus YDL185W, strain tfp1, stronger effect = lower value
  normalized growth: 0.97
Locus YDL192W, strain arf1, stronger effect = lower value
  normalized growth: 0.964
Locus YDR001C, strain nth1, stronger effect = lower value
  normalized growth: 1.01
Locus YDR069C, strain doa4, stronger effect = lower value
  normalized growth: 1
Locus YDR101C, strain arx1, stronger effect = lower value
  normalized growth: 0.988
Locus YDR137W, strain rgp1, stronger effect = lower value
  normalized growth: 0.88
Locus YDR150W, strain NUM1, stronger effect = lower value
  normalized growth: 0.987
Locus YDR159W, strain sac3, stronger effect = lower value
  normalized growth: 0.898
Locus YDR162C, strain NBP2, stronger effect = lower value
  normalized growth: 1.01
Locus YDR195W, strain ref2
  normalized growth: 1.1
Locus YDR297W, strain sur2, stronger effect = lower value
  normalized growth: 0.993
Locus YDR318W, strain mcm21, stronger effect = lower value
  normalized growth: 0.966
Locus YDR334W, strain swr1, stronger effect = lower value
  normalized growth: 1.02
Locus YDR335W, strain msn5, stronger effect = lower value
  normalized growth: 1.02
Locus YDR388W, stronger effect = lower value
  normalized growth: 0.974
Locus YDR392W, strain spt3, stronger effect = lower value
  normalized growth: 0.607 (active)
Locus YDR502C, strain sam2, stronger effect = lower value
  normalized growth: 0.981
Locus YEL003W, strain gim4, stronger effect = lower value
  normalized growth: 1.01
Locus YEL037C, strain rad23, stronger effect = lower value
  normalized growth: 1.03
Locus YEL061C, strain CIN8 (second series), stronger effect = lower value
  normalized growth: 1.02
Locus YEL061C, strain CIN8, stronger effect = lower value
  normalized growth: 0.995
Locus YER015W, strain faa2, stronger effect = lower value
  normalized growth: 1.01
Locus YER016W, strain bim1, stronger effect = lower value
  normalized growth: 1.01
Locus YER110C, stronger effect = lower value
  normalized growth: 0.962
Locus YER111C, strain swi4, stronger effect = lower value
  normalized growth: 1.04
Locus YER155C, strain BEM2 (second series), stronger effect = lower value
  normalized growth: 0.991
Locus YER155C, strain BEM2, stronger effect = lower value
  normalized growth: 0.988
Locus YER167W, strain BCK2, stronger effect = lower value
  normalized growth: 0.955
Locus YFR010W, strain ubp6, stronger effect = lower value
  normalized growth: 1.01
Locus YGL078C, strain dbp3, stronger effect = lower value
  normalized growth: 0.973
Locus YGL086W, strain mad1, stronger effect = lower value
  normalized growth: 0.958
Locus YGL167C, strain pmr1, stronger effect = lower value
  normalized growth: 1
Locus YGL173C, strain kem1, stronger effect = lower value
  normalized growth: 0.978
Locus YGL227W, strain vid30, stronger effect = lower value
  normalized growth: 1
Locus YGL240W, strain doc1, stronger effect = lower value
  normalized growth: 0.98
Locus YGL248W, strain PDE1, stronger effect = lower value
  normalized growth: 0.986
Locus YGL253W, strain hxk2, stronger effect = lower value
  normalized growth: 0.996
Locus YGR078C, strain PAC10, stronger effect = lower value
  normalized growth: 1.01
Locus YGR135W, strain pre9, stronger effect = lower value
  normalized growth: 0.987
Locus YGR229C, strain SMI1, stronger effect = lower value
  normalized growth: 0.983
Locus YGR252W, strain gcn5, stronger effect = lower value
  normalized growth: 0.891
Locus YHR013C, strain ard1, stronger effect = lower value
  normalized growth: 0.993
Locus YHR027C, strain rpn1, stronger effect = lower value
  normalized growth: 1
Locus YHR030C, strain SLT2, stronger effect = lower value
  normalized growth: 0.986 and 0.96
Locus YHR079C, strain IRE1 (second series), stronger effect = lower value
  normalized growth: 0.987
Locus YHR079C, strain IRE1, stronger effect = lower value
  normalized growth: 0.954
Locus YHR094C, strain hxt1, stronger effect = lower value
  normalized growth: 0.978
Locus YHR129C, strain ARP1, stronger effect = lower value
  normalized growth: 0.989
Locus YHR142W, strain chs7, stronger effect = lower value
  normalized growth: 0.996
Locus YHR200W, strain rpn10, stronger effect = lower value
  normalized growth: 0.965
Locus YIL066C, strain RNR3, stronger effect = lower value
  normalized growth: 0.964
Locus YIL073C, strain SPO22, stronger effect = lower value
  normalized growth: 0.937
Locus YIL125W, strain kgd1, stronger effect = lower value
  normalized growth: 0.979
Locus YIR030C, strain dcg1, stronger effect = lower value
  normalized growth: 0.979
Locus YJL092W, strain hpr5, stronger effect = lower value
  normalized growth: 1
Locus YJL095W, strain BCK1 (second series), stronger effect = lower value
  normalized growth: 0.988
Locus YJL095W, strain BCK1, stronger effect = lower value
  normalized growth: 0.998 and 0.956
Locus YJL115W, strain asf1, stronger effect = lower value
  normalized growth: 1.01
Locus YJL129C, strain trk1, stronger effect = lower value
  normalized growth: 0.985
Locus YJL134W, strain LCB3, stronger effect = lower value
  normalized growth: 0.975
Locus YJL154C, strain vps35, stronger effect = lower value
  normalized growth: 1.01
Locus YJL164C, strain tpk1, stronger effect = lower value
  normalized growth: 1
Locus YJL166W, strain qcr8, stronger effect = lower value
  normalized growth: 0.959
Locus YJL168C, strain set2, stronger effect = lower value
  normalized growth: 0.972
Locus YJL187C, strain SWE1 (second series), stronger effect = lower value
  normalized growth: 0.993
Locus YJR043C, strain POL32, stronger effect = lower value
  normalized growth: 0.987
Locus YJR066W, strain TOR1, stronger effect = lower value
  normalized growth: 0.915
Locus YJR075W, strain HOC1, stronger effect = lower value
  normalized growth: 0.973

Reference: PubChem BioAssay AID1159580 (chemical genetic matrix, 2015)
